NCF1 inh: inhibitors of human p47phox binding; P14598; p47phox/p22phox peptide binding, fluorescence polarization, 2 h; inhibition, % at 24.7 µM; 0.53% of 220,000 active;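 also: 0% = p47phox with labelled peptide and 100% = labelled peptide alone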
Target sequence (P14598 whole entry, looked up): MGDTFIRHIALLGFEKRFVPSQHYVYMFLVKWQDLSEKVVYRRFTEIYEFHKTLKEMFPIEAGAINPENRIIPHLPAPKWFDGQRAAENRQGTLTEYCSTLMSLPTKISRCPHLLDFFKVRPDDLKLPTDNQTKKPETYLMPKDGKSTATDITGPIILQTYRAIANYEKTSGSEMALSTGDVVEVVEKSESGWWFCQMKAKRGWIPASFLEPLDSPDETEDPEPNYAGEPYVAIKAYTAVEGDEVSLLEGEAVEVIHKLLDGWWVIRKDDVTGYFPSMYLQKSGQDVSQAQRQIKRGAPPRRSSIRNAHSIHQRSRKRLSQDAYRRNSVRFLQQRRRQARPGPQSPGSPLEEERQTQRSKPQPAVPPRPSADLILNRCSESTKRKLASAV
14-3-3 Bad inh: disrupts binding of bovine 14-3-3 zeta to phospho-Bad peptide; inhibition, % at 21.7 µM; 0.71% of 220,000 active; TR-FRET 14-3-3zeta/Dy647-pBad peptide displacement, 1 h;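 active = inhibition above about 70%, limit read from the data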;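 also: 0% = full 14-3-3 plus peptide FRET controls and 100% = background without 14-3-3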
Mcl1-Bid inh: Mcl-1/Bid interaction inhibition | TR-FRET Mcl-1/Bid-Dy647 peptide binding, 1536-well | inhibition, % at 21.7 µM | 0.97% of 220,000 active | AID 1021 | Q07820;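 active = compounds that cut the binding signal by more than half at the single screening dose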;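 also: His-tagged Mcl-1 with europium anti-His antibody binding Bid BH3 peptide; 0% = Mcl-1 plus peptide wells and 100% = peptide-only wells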
Mcl-1 Bim block: disrupts Bim peptide binding to human Mcl-1. 0.1% of 190,000 active. Bead-based flow cytometry, Bim peptide-Mcl-1 binding. inhibition, % at 10 µM; in the data active = inhibition above about 40%;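 also: 0% = no compound tracer wells and 100% = peptide blocker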
Mcl1 Noxa PPI: Mcl-1/Noxa interaction inhibition. TR-FRET Mcl-1/Noxa peptide binding, 2 h. inhibition, % at 21.7 µM. Q07820. AID 1022. 1.5% of 220,000 active;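 active = compounds that cut the protein-peptide binding signal by more than 50% relative to plate controls in a single-dose test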;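 also: His-tagged Mcl-1 with rhodamine Noxa BH3 peptide and terbium anti-His antibody; 0% = Mcl-1 plus Noxa peptide wells and 100% = peptide-only wells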
eIF4E-4G inh: eIF4E/eIF4G interaction inhibition in translation initiation; P63073+Q04637; TR-FRET eIF4E-eIF4GI(517-606) binding, 2 h; inhibition, % at 21.7 µM; 0.37% of 220,000 active; AID 782;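 also: 0% = full FRET control wells and 100% = background wells lacking eIF4GI fragment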
* marks the source's active call; other numbers are inactive results; . = not tested or not shown; [ ] = another dose, or the depositor's remark. Compounds with a hit are over-represented: about 3.3% of the library has one in this group of screens.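 The calls were made as follows, unless noted: active = inhibition above about 30% (limit read from the data); inactive = the rest.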

SMILES | NCF1 inh | 14-3-3 Bad inh | Mcl1-Bid inh | Mcl-1 Bim block | Mcl1 Noxa PPI | eIF4E-4G inh
C=CCC1(/C=N/O)CCOC(C)(C)C1 (centres undefined) | 63.6* | 1.7 | 98.3* | . | -24.0 | 0.2
Cc1ccc(-n2c(O)c(C=NC3CCS(=O)(=O)C3)c3ccccc3c2=O)cc1 (centres undefined) | 51.2* | 9.1 | -34.5 | -3.0 | 2.2 | 0.4
COc1ccc(S(=O)(=O)N/N=c2\oc3c(OC)cccc3cc2S(=O)(=O)c2ccc(C)cc2)cc1OC | . | 0.4 | 4.2 | -2.0 | 6.2 | 7.1
Cc1cc(C)c(N)c(C(=O)O)c1 | -8.7 | 57.6 | 61.0* | . | 12.8 | -1.0
FC(F)(F)C1=CC(c2ccccc2)=NCCN1 | 4.9 | 4.6 | -24.1 | -2.0 | 88.5* | 4.7
Cc1ccc(CNc2ccc(O)cc2)cc1 | 12.7 | 6.8 | -18.5 | 1.0 | 51.8* | -2.2
COc1ccc(C2C(C#N)=C(N)OC3=C2C(=O)CCC3)c(OC)c1OC (centres undefined) | -2.7 | -11.4 | -95.8 | 0.0 | 16.2 | 1.7
COc1cc(/C=C2\SC(N)=NC2=O)ccc1OCC(=O)Nc1ccc(C)cc1 | 11.3 | 97.2*[fluorescence artefact?] | 61.3* | -1.0 | 5.0 | 20.7
Cc1cc(C)c2cc3c(N)c(C(=O)N4CCOCC4)sc3nc2c1 | . | -9.0 | 11.4 | -2.0 | 19.9 | 5.7
CC1CCN(C(c2ccc(N(C)C)cc2)c2nnnn2Cc2ccccc2)CC1 (centres undefined) | -15.1 | 1.7 | -5.4 | -6.0 | 8.4 | 11.0
CC(C)N(Cc1cnn(C)c1)Cc1nc(Cc2ccccc2Cl)no1 | 2.4 | -7.2 | -12.5 | -4.0 | -6.8 | -2.5
COc1ccc(Nc2cc(C)c3c(O)cccc3n2)cc1 | -4.2 | 3.6 | -58.0 | . | 77.5* | 7.1
O=S(=O)(Cc1ccccc1)N1CCN(Cc2ccc3c(c2)OCO3)CC1 | -16.2 | 8.0 | 1.5 | 21.0 | -18.2 | 1.5
CC(C)(C)C1=Nn2c(nnc2-c2ccccc2F)SC1 | 3.4 | . | -23.4 | -1.0 | -2.7 | .
CC1(C)CC(N=C2C([N+](=O)[O-])=CC=C3C2=NC2(CCCCC2)N3O)CC(C)(C)N1 | 6.6 | -5.1 | -27.1 | . | 34.6 | 4.1
CCOC(=O)c1cc(-c2ccc(N3CCOCC3)cc2)nn1-c1ccccc1C(=O)O | -18.9 | 24.3 | -255.9 | . | 6.0 | 38.1*
CC1(OC(=O)C2CCCC2)C(=O)C=C2C=C(c3ccsc3)N(C3CC3)C=C2C1=O (centres undefined) | 3.1 | -6.4 | -90.5 | . | -9.0 | -1.8
O=C(CCC(=O)OC(C(=O)c1ccccc1)c1ccccc1)Nc1ccccc1 (centres undefined) | -11.1 | 87.1* | 7.2 | 1.0 | -6.0 | 3.1
O=C(O)C1CCC(=O)N1C(=O)OCc1ccccc1 (centres undefined) | -10.9 | 5.3 | 5.6 | . | 10.5 | 5.0
CN(C)C(CNC(=O)c1ccc(S(=O)(=O)N(C)C)cc1)Cc1ccccc1 (centres undefined) | -6.1 | -1.9 | -9.2 | 1.0 | 3.9 | -0.9
CN(C)c1ccc(NC(=O)c2cccc(N3C(=O)CCC3=O)c2)cc1 | -3.1 | -22.6 | -55.0 | 0.0 | 63.9* | -1.8
CCC(c1nnnn1CCc1ccccc1)N1CCN(C(=O)c2ccco2)CC1 (centres undefined) | -10.5 | 74.5* | 18.8 | 0.0 | 24.9 | -1.4
COc1ccc(N=Cc2c(O)c3ccccc3n2C(C)=O)cc1 | 31.2* | -3.6 | -136.9 | . | 16.8 | -9.1
CC1CCN(C(c2ccc(N(C)C)cc2)c2nnnn2C(C)(C)C)CC1 (centres undefined) | -7.0 | -2.1 | 0.2 | 0.0 | 77.8* | -4.1
C/C(=N/OC(=O)C1CC12CCC2)c1ccc(Br)cc1 (centres undefined) | 19.8 | -0.8 | -4.3 | 0.0 | -17.4 | -2.3
O=[N+]([O-])C1=CC=C2C(=NC3(CCCCC3)N2O)C1=NCCc1ccccc1 | 129.5* | -20.8 | -5.4 | 0.0 | -6.3 | 1.0
Cc1ccc(/C=C(\C#N)C(=O)Nc2ccccn2)o1 | -4.1 | -5.8 | -23.7 | 0.0 | -1.6 | -6.0
Cc1ccc(C)c(OCC(=O)N/N=C\c2cccn2C)c1 | 4.0 | -14.9 | -16.6 | 0.0 | 43.7 | -2.2
N#CC(C#N)=C1c2cc(S(=O)(=O)NCCO)ccc2-c2ccc(S(=O)(=O)NCCO)cc21 | -8.4 | -0.7 | -32.4 | . | -14.6 | -2.5

Bioassay records as filed in PubChem.
